Test results: the supplement of paper PMC11732987, “Enantioselective OTUD7B fragment discovery through chemoproteomics screening and high-throughput optimisation” (Communications Chemistry, 2025)
Unmarked numbers belong to inactive results.

Target: T1, USP38 (UniProt Q8NB14)
T1 sequence (whole entry): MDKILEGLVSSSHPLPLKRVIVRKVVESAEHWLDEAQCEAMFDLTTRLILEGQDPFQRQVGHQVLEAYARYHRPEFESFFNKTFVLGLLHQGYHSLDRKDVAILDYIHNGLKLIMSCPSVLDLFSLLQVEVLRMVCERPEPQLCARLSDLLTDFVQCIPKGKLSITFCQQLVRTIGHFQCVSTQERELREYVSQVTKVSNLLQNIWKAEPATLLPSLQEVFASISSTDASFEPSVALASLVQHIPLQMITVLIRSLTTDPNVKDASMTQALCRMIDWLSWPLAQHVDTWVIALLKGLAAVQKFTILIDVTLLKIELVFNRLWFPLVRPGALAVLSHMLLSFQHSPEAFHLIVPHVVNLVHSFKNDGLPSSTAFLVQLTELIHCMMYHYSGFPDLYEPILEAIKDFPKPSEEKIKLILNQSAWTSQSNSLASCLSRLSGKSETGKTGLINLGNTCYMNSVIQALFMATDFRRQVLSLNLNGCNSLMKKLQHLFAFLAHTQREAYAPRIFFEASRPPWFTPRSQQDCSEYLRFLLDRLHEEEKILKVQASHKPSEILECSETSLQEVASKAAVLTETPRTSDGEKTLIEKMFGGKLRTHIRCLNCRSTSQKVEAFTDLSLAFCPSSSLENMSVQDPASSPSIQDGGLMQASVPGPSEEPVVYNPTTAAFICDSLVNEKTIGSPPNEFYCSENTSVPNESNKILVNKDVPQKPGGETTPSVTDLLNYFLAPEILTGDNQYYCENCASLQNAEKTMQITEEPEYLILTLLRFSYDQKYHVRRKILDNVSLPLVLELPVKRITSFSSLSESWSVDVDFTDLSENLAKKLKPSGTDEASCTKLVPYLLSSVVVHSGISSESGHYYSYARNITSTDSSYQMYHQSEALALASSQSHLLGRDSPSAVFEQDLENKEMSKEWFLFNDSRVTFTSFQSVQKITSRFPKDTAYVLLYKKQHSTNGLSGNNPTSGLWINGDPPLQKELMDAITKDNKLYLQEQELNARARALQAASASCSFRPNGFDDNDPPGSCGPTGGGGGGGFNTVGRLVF
Experiment: log2 ratio of Biotin-Ahx-Ub-VS probe labelling (fragment/DMSO); higher = less target engagement (more negative = stronger competition), active = hit call of the paper (q ≤ 0.05, log2 ratio ≤ -1)
Details: compound concentration: 200 uM; treatment time: 3 h
Procedure: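 Competitive ABPP in HEK293T cell lysate. Lysates were treated with each chloroacetamide fragment at 200 µM for 3 h, then with Biotin-Ahx-Ub-VS (0.5 µM, 1 h), NeutrAvidin-enriched and analysed by diaPASEF LC-MS/MS. Protein LFQ was median-normalised; average log2 ratio is fragment/DMSO from an unpaired t-test (n=3 treated, n=44 DMSO). Hits: q ≤ 0.05, log2 ratio ≤ -1, unique peptides ≥ 2.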

Row | Compound | log2 ratio of Biotin-Ahx-Ub-VS probe labelling
1 | Cc1nnc(NC(=O)CCl)s1 | -0.33
2 | CC1CN(C(=O)CCl)CC(C)O1 (centres undefined) | -0.205
3 | CC(C)CN(C(=O)CCl)C1CC1 | 0.00725
4 | O=C(CCl)N1CCCC1=O | -0.1
5 | O=C(CCl)NCc1ccco1 | -0.144
6 | O=C(CCl)NCC1CCCO1 (centres undefined) | -0.00745
7 | Cc1ncsc1CNC(=O)CCl.Cl | 0.147
8 | O=C(CCl)NCC1CCC1 | 0.000742
9 | CC(NC(=O)CCl)c1cccs1 (centres undefined) | -0.0174
10 | CN(C(=O)CCl)C1CCCCC1 | 0.0172
11 | Cc1nc(NC(=O)CCl)sc1C | -0.00435
12 | O=C(CCl)NC(C1CC1)C1CC1 | -0.124
13 | Cc1cccc(NC(=O)CCl)c1 | -0.146
14 | Cc1cc(NC(=O)CCl)no1 | -0.139
15 | O=C(CCl)N1CCCCCCC1 | -0.0744
16 | O=C(CCl)Nc1cccc(Cl)c1 | -0.568
17 | CC1CCCCC1NC(=O)CCl (centres undefined) | -0.0227
18 | N#CC1(NC(=O)CCl)CCCC1 | -0.0299
19 | CC1CCCCN1C(=O)CCl (centres undefined) | -0.196
